# Measured values: the supplement of paper PMC8728848
# The full list was thinned out, with the strongest signals kept by preference.
# B1: Pa IMPa (Pseudomonas aeruginosa), Q9I5W4 (protein)
# chain: MSLSTTAFPSLQGENMSRSPIPRHRALLAGFCLAGALSAQAATQEEILDAALVSGDSSQLTDSHLVALRLQQQVERIRQTRTQLLDGLYQNLSQAYDPGAASMWVLPANPDNTLPFLIGDKGRVLASLSLEAGGRGLAYGTNVLTQLSGTNAAHAPLLKRAVQWLVNGDPGAATAKDFKVSVVGVDKTAALNGLKSAGLQPADAACNALTDASCASTSKLLVLGNGASAASLSATVRARLQAGLPILFVHTNGWNQSSTGQQILAGLGLQEGPYGGNYWDKDRVPSSRTRTRSVELGGAYGQDPALVQQIVDGSWRTDYDWSKCTSYVGRTTCDDVPGLSDFSKRVDVLKGALDAYNQKAQNLFALPGTTSLRLWLLWADAVRQNIRYPMDKAADTARFQETFVADAIVGYVREAGAAQKELGSYAGQRQQSMPVSGSEETLTLTLPSAQGFTAIGRMAAPGKRLSIRIEDAGQASLAVGLNTQRIGSTRLWNTRQYDRPRFLKSPDIKLQANQSVALVSPYGGLLQLVYSGATPGQTVTVKVTGAASQPFLDIQPGEDSSQAIADFIQALDADKADWLEIRSGSVEVHAKVEKVRGSIDKDYGGDVQRFIRELNEVFIDDAYTLAGFAIPNQAKTPAIQQECAARGWDCDSETLHKLPGTQHINVDQYAQCGGGCSGNPYDQTWGLNPRGWGESHELGHNLQVNRLKVYGGRSGEISNQIFPLHKDWRVLREFGQNLDDTRVNYRNAYNLIVAGRAEADPLAGVYKRLWEDPGTYALNGERMAFYTQWVHYWADLKNDPLQGWDIWTLLYLHQRQVDKSDWDANKAALGYGTYAQRPGNSGDASSTDGNDNLLLGLSWLTQRDQRPTFALWGIRTSAAAQAQVAAYGFAEQPAFFYANNRTNEYSTVKLLDMSQGSPAWPFP
# How the values were obtained:
# Assay in all cases: glycan array binding signal (z-score within array); higher = stronger binding
# Conditions in all cases: glycan notation: IUPAC condensed, linker removed
# Fuc(a1-2)Gal(b1-3)GlcNAc = biological target: Fuc(a1-2)Gal(b1-3)GlcNAc
# How it was run: (§1)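 The binding signal is a Z-score computed within each array. Data were drawn from 3228 arrays in the Consortium for Functional Glycomics database, restricted to those with a known protein sequence. Scores were averaged over arrays of the same protein sequence at different concentrations or buffers, and over linkers, and negative values can be taken as non-binding.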
# [1] = biological target: Fuc(a1-2)Gal(b1-3)GlcNAc6S
# How it was run: as §1
# [2] = biological target: Fuc(a1-2)Gal(b1-3)[Fuc(a1-4)]GlcNAc
# How it was run: as §1
# [3] = biological target: Fuc(a1-2)Gal6S(b1-3)GlcNAc
# How it was run: as §1
# [4] = biological target: Fuc(a1-2)Gal6S(b1-3)GlcNAc6S
# How it was run: as §1
# [5] = biological target: Fuc(a1-2)[GalNAc(a1-3)]Gal(b1-3)GlcNAc(b1-3)GalNAc
# How it was run: as §1
# [6] = biological target: Fuc(a1-3)[Gal(b1-4)]GlcNAc6S
# How it was run: as §1
# [7] = biological target: Fuc(a1-3)[Gal3S(b1-4)]Glc
# How it was run: as §1
# [8] = biological target: Fuc(a1-3)[Gal3S(b1-4)]GlcNAc
# How it was run: as §1
# Gal(a1-3)Gal = biological target: Gal(a1-3)Gal
# How it was run: as §1
# [9] = biological target: Gal(a1-3)Gal(b1-3)GlcNAc(b1-2)Man
# How it was run: as §1
# Gal(b1-2)Gal = biological target: Gal(b1-2)Gal
# How it was run: as §1
# [10] = biological target: Gal(b1-3)GlcNAc(a1-3)Gal(b1-4)GlcNAc
# How it was run: as §1
# [11] = biological target: Gal(b1-3)GlcNAc(b1-2)[Gal(b1-3)GlcNAc(b1-6)]Man(a1-6)[Gal(b1-3)GlcNAc(b1-2)Man(a1-3)]Man(b1-4)GlcNAc(b1-4)GlcNAc
# How it was run: as §1
# [12] = biological target: Gal(b1-3)GlcNAc(b1-3)Gal(b1-4)Glc
# How it was run: as §1
# [13] = biological target: Gal(b1-3)GlcNAc(b1-3)Gal(b1-4)GlcNAc(b1-2)[Gal(b1-3)GlcNAc(b1-3)Gal(b1-4)GlcNAc(b1-6)]Man(a1-6)[Gal(b1-3)GlcNAc(b1-3)Gal(b1-4)GlcNAc(b1-2)Man(a1-3)]Man(b1-4)GlcNAc(b1-4)[Fuc(a1-6)]GlcNAc
# How it was run: as §1
# [14] = biological target: Gal(b1-4)GlcNAc(b1-2)Man(a1-3)[Gal(b1-4)GlcNAc(b1-2)Man(a1-6)][GlcNAc(b1-4)]Man(b1-4)GlcNAc(b1-4)[Fuc(a1-6)]GlcNAc
# How it was run: as §1
# [15] = biological target: Gal(b1-4)GlcNAc(b1-3)Gal(b1-4)GlcNAc(b1-3)Gal(b1-4)GlcNAc
# How it was run: as §1
# [16] = biological target: Gal(b1-4)GlcNAc(b1-3)Gal(b1-4)GlcNAc(b1-3)Gal(b1-4)GlcNAc(b1-3)Gal(b1-4)GlcNAc(b1-3)Gal(b1-4)GlcNAc(b1-2)Man(a1-3)[Gal(b1-4)GlcNAc(b1-3)Gal(b1-4)GlcNAc(b1-3)Gal(b1-4)GlcNAc(b1-3)Gal(b1-4)GlcNAc(b1-3)Gal(b1-4)GlcNAc(b1-2)Man(a1-6)]Man(b1-4)GlcNAc(b1-4)GlcNAc
# How it was run: as §1
# [17] = biological target: Gal(b1-4)GlcNAc(b1-6)Gal(b1-4)GlcNAc
# How it was run: as §1
# Gal6S(b1-3)GlcNAc = biological target: Gal6S(b1-3)GlcNAc
# How it was run: as §1
# GalNAc(b1-4)GlcNAc = biological target: GalNAc(b1-4)GlcNAc
# How it was run: as §1
# [18] = biological target: GalNAc(b1-4)GlcNAc(b1-2)Man
# How it was run: as §1
# [19] = biological target: GalNAc(b1-4)GlcNAc(b1-3)GalNAc(b1-4)GlcNAc
# How it was run: as §1
# GalNAc4S6S(b1-4)GlcNAc = biological target: GalNAc4S6S(b1-4)GlcNAc
# How it was run: as §1
# [20] = biological target: Glc(a1-4)Glc(a1-4)Glc(a1-4)Glc
# How it was run: as §1
# [21] = biological target: Glc(a1-6)Glc(a1-6)Glc(a1-6)Glc
# How it was run: as §1
# Glc(b1-6)Glc = biological target: Glc(b1-6)Glc
# How it was run: as §1
# [22] = biological target: GlcNAc(a1-4)Gal(b1-4)GalNAc
# How it was run: as §1
# [23] = biological target: GlcNAc(a1-4)Gal(b1-4)GlcNAc
# How it was run: as §1
# [24] = biological target: GlcNAc(a1-4)Gal(b1-4)GlcNAc(b1-3)Gal(b1-4)GlcNAc
# How it was run: as §1
# [25] = biological target: GlcNAc(b1-2)[GlcNAc(b1-4)]Man(a1-3)[GlcNAc(b1-4)][GlcNAc(b1-2)[GlcNAc(b1-6)]Man(a1-6)]Man(b1-4)GlcNAc(b1-4)[Fuc(a1-6)]GlcNAc
# How it was run: as §1
# GlcNAc(b1-3)Fuc = biological target: GlcNAc(b1-3)Fuc
# How it was run: as §1
# GlcNAc(b1-3)Gal(b1-4)Glc = biological target: GlcNAc(b1-3)Gal(b1-4)Glc
# How it was run: as §1
# [26] = biological target: GlcNAc(b1-3)Gal(b1-4)GlcNAc(b1-3)Gal(b1-4)GlcNAc(b1-2)Man(a1-3)[GlcNAc(b1-3)Gal(b1-4)GlcNAc(b1-3)Gal(b1-4)GlcNAc(b1-2)Man(a1-6)]Man(b1-4)GlcNAc(b1-4)GlcNAc
# How it was run: as §1
# [27] = biological target: GlcNAc(b1-3)Gal(b1-4)GlcNAc(b1-3)Gal(b1-4)GlcNAc(b1-3)Gal(b1-4)GlcNAc(b1-3)Gal(b1-4)GlcNAc(b1-2)Man(a1-3)[GlcNAc(b1-3)Gal(b1-4)GlcNAc(b1-3)Gal(b1-4)GlcNAc(b1-3)Gal(b1-4)GlcNAc(b1-3)Gal(b1-4)GlcNAc(b1-2)Man(a1-6)]Man(b1-4)GlcNAc(b1-4)[Fuc(a1-6)]GlcNAc
# How it was run: as §1
# [28] = biological target: GlcNAc(b1-3)Gal(b1-4)GlcNAc(b1-3)Gal(b1-4)GlcNAc(b1-3)Gal(b1-4)GlcNAc(b1-3)Gal(b1-4)GlcNAc(b1-2)[GlcNAc(b1-3)Gal(b1-4)GlcNAc(b1-3)Gal(b1-4)GlcNAc(b1-3)Gal(b1-4)GlcNAc(b1-3)Gal(b1-4)GlcNAc(b1-6)]Man(a1-6)[GlcNAc(b1-3)Gal(b1-4)GlcNAc(b1-3)Gal(b1-4)GlcNAc(b1-3)Gal(b1-4)GlcNAc(b1-3)Gal(b1-4)GlcNAc(b1-2)Man(a1-3)]Man(b1-4)GlcNAc(b1-4)[Fuc(a1-6)]GlcNAc
# How it was run: as §1
# [29] = biological target: GlcNAc(b1-3)Gal(b1-4)GlcNAc(b1-3)[GlcNAc(b1-3)Gal(b1-4)GlcNAc(b1-3)]GalNAc
# How it was run: as §1
# Kdn(a2-3)Gal(b1-4)GlcNAc = biological target: Kdn(a2-3)Gal(b1-4)GlcNAc
# How it was run: as §1
# [30] = biological target: Man(a1-2)Man(a1-2)Man(a1-3)Man
# How it was run: as §1
# [31] = biological target: Neu5Ac(a2-3)Gal(b1-3)GlcNAc(b1-3)Gal(b1-4)GlcNAc
# How it was run: as §1
# [32] = biological target: Neu5Ac(a2-3)Gal(b1-3)GlcNAc(b1-3)GalNAc
# How it was run: as §1
# [33] = biological target: Neu5Ac(a2-6)Gal(b1-4)GlcNAc(b1-2)Man
# How it was run: as §1
# [34] = biological target: Neu5Ac(a2-6)Gal(b1-4)GlcNAc(b1-3)Gal(b1-4)GlcNAc
# How it was run: as §1
# [35] = biological target: Neu5Ac(a2-8)Neu5Ac(a2-3)[Gal(b1-3)GalNAc(b1-4)]Gal(b1-4)Glc
# How it was run: as §1
# [36] = biological target: Neu5Gc(b2-6)Gal(b1-4)GlcNAc
# How it was run: as §1
binder,measurement,setting,value
B1,glycan array binding signal (z-score),Fuc(a1-2)Gal(b1-3)GlcNAc,-0.318
same,glycan array binding signal (z-score),[1],-0.327
same,glycan array binding signal (z-score),[2],-0.558
same,glycan array binding signal (z-score),[3],0.048
same,glycan array binding signal (z-score),[4],2.91
same,glycan array binding signal (z-score),[5],-0.411
same,glycan array binding signal (z-score),[6],-0.132
same,glycan array binding signal (z-score),[7],-0.077
same,glycan array binding signal (z-score),[8],-0.278
same,glycan array binding signal (z-score),Gal(a1-3)Gal,0.105
same,glycan array binding signal (z-score),[9],-0.472
same,glycan array binding signal (z-score),Gal(b1-2)Gal,0.524
same,glycan array binding signal (z-score),[10],1.27
same,glycan array binding signal (z-score),[11],-0.438
same,glycan array binding signal (z-score),[12],0.215
same,glycan array binding signal (z-score),[13],0.004
same,glycan array binding signal (z-score),[14],-0.448
same,glycan array binding signal (z-score),[15],-0.198
same,glycan array binding signal (z-score),[16],10.7
same,glycan array binding signal (z-score),[17],-0.112
same,glycan array binding signal (z-score),Gal6S(b1-3)GlcNAc,1.34
same,glycan array binding signal (z-score),GalNAc(b1-4)GlcNAc,-0.367
same,glycan array binding signal (z-score),[18],0.357
same,glycan array binding signal (z-score),[19],-0.197
same,glycan array binding signal (z-score),GalNAc4S6S(b1-4)GlcNAc,1.48
same,glycan array binding signal (z-score),[20],0.634
same,glycan array binding signal (z-score),[21],0.853
same,glycan array binding signal (z-score),Glc(b1-6)Glc,-0.442
same,glycan array binding signal (z-score),[22],0.088
same,glycan array binding signal (z-score),[23],3.49
same,glycan array binding signal (z-score),[24],-0.321
same,glycan array binding signal (z-score),[25],1.41
same,glycan array binding signal (z-score),GlcNAc(b1-3)Fuc,1.37
same,glycan array binding signal (z-score),GlcNAc(b1-3)Gal(b1-4)Glc,-0.08
same,glycan array binding signal (z-score),[26],-0.305
same,glycan array binding signal (z-score),[27],7.78
same,glycan array binding signal (z-score),[28],0.125
same,glycan array binding signal (z-score),[29],17.5
same,glycan array binding signal (z-score),Kdn(a2-3)Gal(b1-4)GlcNAc,-0.467
same,glycan array binding signal (z-score),[30],-0.474
same,glycan array binding signal (z-score),[31],0.474
same,glycan array binding signal (z-score),[32],0.273
same,glycan array binding signal (z-score),[33],-0.409
same,glycan array binding signal (z-score),[34],-0.371
same,glycan array binding signal (z-score),[35],-0.007
same,glycan array binding signal (z-score),[36],-0.305
